# Test results reported in the supplement of paper PMC12645437, “Orthogonal IMiD-Degron Pairs Induce Selective Protein Degradation in Cells” (ACS Chemical Biology, 2025).
# Over roughly 8,300 sequences, “log2 fold change of degron read counts, EGFP-low vs EGFP+ sorted cells (limma voom), compound-induced degradation” has its median near -1.1; the highest 2% begin near 3.2. For the sample, the highest values were picked, then their nearest neighbours and some sequences at random.
# T1: CRBN, Q96SW2
# T1 chain: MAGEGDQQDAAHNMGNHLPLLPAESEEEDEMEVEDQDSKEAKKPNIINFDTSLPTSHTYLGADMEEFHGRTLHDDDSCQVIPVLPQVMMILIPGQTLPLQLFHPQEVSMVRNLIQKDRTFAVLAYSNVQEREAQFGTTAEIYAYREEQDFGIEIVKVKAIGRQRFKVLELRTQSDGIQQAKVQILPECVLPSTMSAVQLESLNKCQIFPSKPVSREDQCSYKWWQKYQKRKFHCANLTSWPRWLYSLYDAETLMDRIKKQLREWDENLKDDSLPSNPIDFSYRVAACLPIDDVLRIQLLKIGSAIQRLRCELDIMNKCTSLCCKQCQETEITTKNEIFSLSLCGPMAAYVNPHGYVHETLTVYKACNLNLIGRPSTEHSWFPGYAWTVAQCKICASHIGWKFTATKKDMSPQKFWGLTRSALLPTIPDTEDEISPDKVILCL
# Molecular target: T1, CRBN, Q96SW2
# Test: log2 fold change of degron read counts, EGFP-low vs EGFP+ sorted cells (limma voom), compound-induced degradation; higher = more compound-induced degradation of the degron-EGFP fusion; degrons are variants of IKZF1/3 zinc finger 2; compound dose not given here
# Conditions: Jurkat, 18 h
# [1] = compound: compound 19 (5-tert-butyl-thalidomide)
# [2] = compound: compound 22 (5-morpholino-thalidomide)
# [3] = compound: compound 33 (diphenyl IMiD analogue)
# 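Also: pooled lentiviral library of zinc finger degron-EGFP fusions in mCherry-positive Jurkat cells, FACS-sorted after compound exposure, with degron abundance counted by next-generation sequencing.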
Sequence,log2 fold change of degron read counts [1],log2 fold change of degron read counts [2],log2 fold change of degron read counts [3],log2 fold change of degron read counts (compound: thalidomide)
"FRCEICGAEFTQKGNLLRHIKL [46F_47R_49E_50I_52G_53A_54E_55F_67L_, Q9UKT9]",-0.6,-0.629,1.71,1.31
"FQCEICGAEFTQKGNLLRHIKL [46F_47Q_49E_50I_52G_53A_54E_55F_67L_, Q9UKT9]",1.15,1.54,1.73,3.53
"FYCEICGAEFTQKGNLLRHIKL [46F_47Y_49E_50I_52G_53A_54E_55F_67L_, Q9UKT9]",3.55,3.26,2.06,0.377
"FNCEICGAEFTQKGNLLRHIKL [46F_47N_49E_50I_52G_53A_54E_55F_67L_, Q9UKT9]",1.62,-0.794,-0.586,-0.166
"FCCEICGAEFTQKGNLLRHIKL [46F_47C_49E_50I_52G_53A_54E_55F_67L_, Q9UKT9]",1.77,1.26,0.921,1.54
"FACEICGAEFTQKGNLLRHIKL [46F_47A_49E_50I_52G_53A_54E_55F_67L_, Q9UKT9]",2.52,1.11,-1.05,-0.214
"FTCDVCGATFTQKGNLLRHIKL [46F_47T_49D_50V_52G_53A_54T_55F_67L_, Q9UKT9]",-1.33,0.301,0.357,0.358
"FHCPICGRLFTQKGNLLRHIKL [46F_47H_49P_50I_52G_53R_54L_55F_67L_, Q9UKT9]",-0.285,-0.232,0.531,-0.155
"FGCEICGAAFTQKGNLLRHIKL [46F_47G_49E_50I_52G_53A_54A_55F_67L_, Q9UKT9]",3.04,2.59,2.15,1.39
"FDCEICGAAFTQKGNLLRHIKL [46F_47D_49E_50I_52G_53A_54A_55F_67L_, Q9UKT9]",2.61,0.418,0.792,1.38
"FHCEICGAAFTQKGNLLRHIKL [46F_47H_49E_50I_52G_53A_54A_55F_67L_, Q9UKT9]",3.24,3,1.87,0.773
"FECEICGAAFTQKGNLLRHIKL [46F_47E_49E_50I_52G_53A_54A_55F_67L_, Q9UKT9]",2.86,-0.833,2.05,2.53
"FACEICGAAFTQKGNLLRHIKL [46F_47A_49E_50I_52G_53A_54A_55F_67L_, Q9UKT9]",3.9,3.03,1.11,1.38
"FMCEICGAAFTQKGNLLRHIKL [46F_47M_49E_50I_52G_53A_54A_55F_67L_, Q9UKT9]",2.64,2.45,3.19,2.46
"FRCEICGAAFTQKGNLLRHIKL [46F_47R_49E_50I_52G_53A_54A_55F_67L_, Q9UKT9]",2.72,2.37,2.62,2.49
"FLCEICGAAFTQKGNLLRHIKL [46F_47L_49E_50I_52G_53A_54A_55F_67L_, Q9UKT9]",2.02,0.295,1.47,1.59
"FWCEICGAAFTQKGNLLRHIKL [46F_47W_49E_50I_52G_53A_54A_55F_67L_, Q9UKT9]",3.77,3.83,2.67,1.57
"FFCEICGAAFTQKGNLLRHIKL [46F_47F_49E_50I_52G_53A_54A_55F_67L_, Q9UKT9]",3.55,3.64,2.55,1.87
